The list is not random: actives were taken first. Their share in the collection is about 21%.
Pf growth 96h – inhibits malaria parasite growth, 96 h; P. falciparum luciferase reporter growth, 96 h; Potency, µM (doses to about 28.7 µM), usual class: inhibitors; 320,000 compounds, 6.9% hits
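Parasite growth measured via integrated firefly luciferase reporter in P. falciparum. Infected erythrocytes at 2% hematocrit, 0.05% parasitemia final were treated 96 hours at 37 C under 5% CO2, and luminescence was read.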
Pf growth 48h – inhibits P. falciparum growth in the first generation, 48 h; P. falciparum luciferase growth in erythrocytes, 48 h; Potency, µM (series often up to 28.7 µM), hits mostly inhibitors; 310,000 compounds, 5.9% hits
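Erythrocytes infected with P. falciparum carrying an integrated firefly luciferase reporter (2% hematocrit, 0.1% parasitemia final) were exposed to compounds in RPMI 1640 with 0.5% Albumax at 37 C, 5% CO2. Growth inhibition was scored as reduced luminescence.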
Shiga inhibitor – blocks Shiga toxin action in Vero cells | Vero cells, Shiga toxin protein synthesis inhibition reporter | inhibition, % at 38.7 µM | 290,000 compounds, 9.2% hits; in the data active = inhibition mostly above about 28%, no sharp cut-off; inactive = mostly below about 43%
AMA1 RON2 block – AMA1-RON2 (P. falciparum) interaction inhibition; AlphaScreen AMA1-biotinylated RON2 peptide binding; Potency, µM (series often up to 58.2 µM), hits mostly inhibitors; 360,000 compounds, 0.2% hits; AID 720542; also: nearly all actives have a fitted effect of over 45% in size
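AMA1 (3D7) with his tag at 25 nM final met compounds first, then biotinylated RON2 peptide at 25 nM; detection used donor plus acceptor beads, 10 µg/mL apiece, read by AlphaScreen after 30 min at room temperature.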
Cycloheximide cs – affects cycloheximide protein synthesis inhibition readout, counter-screen | cell reporter, cycloheximide protein synthesis inhibition counterscreen | max response, % | 300,000 compounds, 12% hits | AID 2314; in the data active = max response mostly above about 13%, no sharp cut-off; inactive = mostly below about 14%; also: read at 38.3 µM for the half of the compounds with a filed dose
HCV inh – blocks hepatitis C virus. AID 651820. Huh7.5.1 HCVcc-Cre infection, luciferase reporter, 44 h. Potency, µM (titrated, usually from 41.8 µM), actives largely listed as inhibitors. 340,000 compounds, 3.4% hits
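1,000 cells/well; 4 h culture; + compound; + HCVcc-Cre (~0.5 moi); 44 h; luciferase substrate, RT 15 min; read 15 sec.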
Each line names hits and unclear results; the compound was inactive in the other large screens. Unless noted, calls follow the shape of the dose curve; as a rule, active = well fitted curve in the direction sought with a large enough effect; inconclusive = small, poorly fitted or top-dose-only effect, or another doubt; inactive = no such curve, though single readings can be large; an effect the other way counts as inactive or inconclusive.

Cc1ccc(SCC(=O)NCC2CCCO2)cc1 (centres undefined)	none
O=C1NCCN/C1=C\C(=O)c1ccccc1	Cycloheximide cs 33 (no result: Pf growth 48h)
CN1CCN(NC(=O)c2ccc(Cl)c([N+](=O)[O-])c2)CC1	none (no result: Pf growth 96h)
Cc1cc2c(c(=O)n1-c1ccccc1)C1O[C@](c3ccsc3)(Cc3cc(C#N)ccc31)O2	Pf growth 48h inconclusive (no result: AMA1 RON2 block, HCV inh)
CCOC(=O)c1c(S(=O)(=O)N2CCN(c3ccc(C(C)=O)cc3)CC2)c(C)n(C)c1C	none
Cc1cc(C)cc(NC(=O)c2ccc(CSc3nnc(C)s3)cc2)c1	Shiga inhibitor 79.9, Cycloheximide cs 29.2
CN(C(=O)Cn1cc([N+](=O)[O-])ccc1=O)C1CCCCC1	Pf growth 48h inconclusive (no result: Shiga inhibitor, Cycloheximide cs)
Cc1cc2nc(-c3ccc(SCc4ccccc4C#N)nc3)[nH]c2cc1C	Shiga inhibitor 46, Cycloheximide cs 34, HCV inh inconclusive
CC(C)C[C@@H]1O[C@H](CCc2ccccc2)Cc2[nH][nH]c(=O)c21	none (no result: Pf growth 96h, Pf growth 48h, Shiga inhibitor, Cycloheximide cs, HCV inh)
Cc1ccc(-c2cc(C(=O)O)c3cc(Br)ccc3n2)s1	Pf growth 96h inconclusive, Shiga inhibitor 42, Cycloheximide cs 23
Cc1cc(NC(=O)CSc2nnc(COc3ccccc3)o2)no1	AMA1 RON2 block 11.2µM
CCN(CC(=O)NCc1ccc(F)cc1)C(=O)c1oc2ccccc2c1C	Pf growth 48h inconclusive
O=[n+]1cc(-c2ccc(F)cc2)n([O-])c2c1CCC2	none
Cc1cc(C)nc(CCNC(=O)C2CCC(=O)N(Cc3ccccc3F)C2)n1 (centres undefined)	none
COc1ccc(-c2c(-c3ccc(C#N)cc3)oc(=O)c3cc(OC)c(OC)cc23)cc1	HCV inh inconclusive (no result: Pf growth 96h, Pf growth 48h, Shiga inhibitor, Cycloheximide cs)
Cc1c(Cl)cccc1NC(=O)c1cc(-c2ccco2)on1	Shiga inhibitor 53.6
Cc1csc2nc(SCC(=O)N3CCN(c4ccccc4)CC3)[nH]c(=O)c12	none
COC(=O)CNC(c1ccccc1)c1cc(C)ccc1NS(=O)(=O)c1ccc(C)cc1 (centres undefined)	Pf growth 96h 13µM, Pf growth 48h 9.3µM, HCV inh 6.3µM
Cc1c(C(=O)NCC(C)C)sc2nc(-c3ccc(F)cc3)cn12	Cycloheximide cs 20.6, HCV inh inconclusive
Cc1ccc(Cl)cc1N1CCN(CC(=O)Nc2ccc(CN3CCCCC3)cc2)CC1	Pf growth 96h inconclusive, Pf growth 48h inconclusive, HCV inh 8.9µM
CC(C)CCNC(=O)C(c1ccncc1)N(Cc1cccs1)C(=O)Cn1nnc(-c2ccc(F)cc2)n1 (centres undefined)	Pf growth 48h 15µM, HCV inh inconclusive
COc1ccc(C(=O)N2CCCC(CCC(=O)NCc3ccc(F)c(F)c3)C2)cc1F (centres undefined)	none
Cc1ccc(Nc2nnc(SCC(=O)NCC3CCCO3)s2)cc1C (centres undefined)	none (no result: Pf growth 96h, Pf growth 48h, Shiga inhibitor, Cycloheximide cs)
O=C(C1=C[C@@H](C2CCCCC2)C[C@@H](OCc2ccc(CO)cc2)O1)N1CCN(Cc2ccccc2)CC1	Pf growth 96h 4.1µM, Pf growth 48h 4.1µM, AMA1 RON2 block inconclusive
COc1ccccc1NC(=O)CSc1nnc(COc2ccccc2C)o1	HCV inh inconclusive
Cc1nn(C)c(C(=O)Nc2ccc3c(c2)OCO3)c1[N+](=O)[O-]	Pf growth 96h inconclusive, Cycloheximide cs 21
Cc1ccc(NC(=O)c2ccc3c(=O)n4c(nc3c2)CCCCC4)cc1F	Pf growth 96h inconclusive, HCV inh 10µM
CC(=O)Nc1ccccc1NC(=O)C/C(C)=N/NC(=O)c1ccc([N+](=O)[O-])c(Cl)c1	none
O=C(CCC(=O)c1ccc(Oc2ccccc2)cc1)Nc1cccc(Cl)c1	Pf growth 96h 5.9µM
CCOC(=O)C1=C(c2ccccc2)NC(SCC(=O)Nc2ccc(C)cc2)=C(C#N)C1c1ccco1 (centres undefined)	Pf growth 48h inconclusive, HCV inh inconclusive (no result: Pf growth 96h)
COc1ccc(C(=O)NCC(c2ccco2)N2CCCC2)cc1S(=O)(=O)N1CCCCC1C (centres undefined)	Pf growth 96h 5.2µM, Pf growth 48h inconclusive (no result: Shiga inhibitor, Cycloheximide cs)
Cc1ccc(-n2c3c(c(=O)[nH]c2=O)C(NS(=O)(=O)c2ccc(Cl)cc2)(C(F)(F)F)C(=O)N3)cc1 (centres undefined)	Pf growth 96h 13µM, Pf growth 48h inconclusive
CCCOC(=O)c1ccc(NC(=O)C2C3C=CC(O3)C2C(=O)O)cc1 (centres undefined)	Cycloheximide cs 32
CCC(Oc1ccccc1)C(=O)Nc1ccccc1N1CCCCC1 (centres undefined)	HCV inh inconclusive

Screens (PubChem BioAssay)
